Assay results: PubChem BioAssay (Tox21)
“And” between values parts separate entries of the source, which are not always exact repeats. Equal entries are not always repeated. Records with an inconclusive call do not appear. Entries that show only a call come without a potency. More than one record can exist for a structure, and the calls need not agree. The source made the active and inactive calls. Unless noted, calls come from the whole dose curve; as a rule, active = well fitted curve in the direction sought with a large enough effect in the repeat runs; inconclusive = weak or mixed curves; inactive = no such curve, though single readings can be large; an effect the other way counts as inactive or inconclusive.

Legend:
[1] = Human pregnane X receptor (PXR) small molecule agonists, qHTS cell viability counter screen (AID 1346977); note: nearly all actives have a fitted effect of over 50% in size; note: potency is the fitted concentration of half-maximal effect
In short: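 In each well, the PXR reporter HepG2 line was checked for viability: CellTiter-Fluor reagent added 23hr post-dosing, fluorescence read after 1hr incubation at 37C.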

[2] = Caspase-3/7 induction in HepG2 cells by small molecules, qHTS assay (AID 1346978); note: nearly all actives have a fitted effect of over 15% in size
In short: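 Caspase-3/7 induction was measured by Caspase-Glo 3/7 luminescence (30 min, room temperature) after a 17 hr compound exposure of wild-type HepG2 cells seeded at 2,000 per well and pre-incubated 5 hr.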

[3] = Caspase-3/7 induction in CHO-K1 cells by small molecules, qHTS cell viability counter screen (AID 1346979); note: nearly all actives have a fitted effect of over 35% in size; note: potency is the fitted concentration of half-maximal effect
In short: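 Following a 5hr settling period, CHO-K1 cells at 1,500 per well received DMSO-dissolved compounds. Cell viability was quantified 16hr later by CellTiter-Fluor fluorescence, measured after 1hr with reagent at 37C.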

[4] = Caspase-3/7 induction in CHO-K1 cells by small molecules, qHTS assay (AID 1346980); note: nearly all actives have a fitted effect of over 15% in size
In short: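 Luminescent Caspase-Glo 3/7 read (30min, room temperature) quantified apoptosis induction. Cells were wild-type CHO-K1, treated with compound for 17hr at 37 C and 5% CO2.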

[5] = Caspase-3/7 induction in HepG2 cells by small molecules, qHTS cell viability counter screen (AID 1346981); note: nearly all actives have a fitted effect of over 30% in size; note: potency is the fitted concentration of half-maximal effect
In short: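 After a 5-hr attachment period at 37 C and 5% CO2, wild-type HepG2 cells received compounds in DMSO. Sixteen hours later CellTiter-Fluor was dispensed and the fluorescent signal quantified after a further hour.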

[6] = target: Nuclear receptor subfamily 1 group I member 2 (Homo sapiens) (UniProt O75469); test: Human pregnane X receptor (PXR) small molecule agonists, qHTS assay (AID 1346982); note: nearly all actives have a fitted effect of over 35% in size; note: potency is the fitted concentration of half-maximal effect
In short: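 Tox21 qHTS; PXR-Luc HepG2; compounds pinned from DMSO; 24 hr, 37 C; ONE-Glo luciferase detection, 30 min room temperature.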

[7] = target: Acetylcholinesterase (Homo sapiens) (UniProt P22303); test: Acetylcholinesterase (AChE) small molecule antagonists: colormetric cell-based qHTS assay (AID 1347395; calls by dose curve; note: nearly all actives have a fitted effect of over 30% in size)
In short: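 After overnight attachment at 37 C, SH-SY5Y cells get 30 min compound exposure; detection cocktail (acetylthiocholine, DTNB) then incubates 90 min at 37 C, and absorbance reflects AChE-generated thiocholine.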

[8] = target: Acetylcholinesterase (Homo sapiens) (UniProt P22303); test: Acetylcholinesterase (AChE) small molecule antagonists: enzyme-based qHTS assay (AID 1347397; calls by dose curve; note: nearly all actives have a fitted effect of over 55% in size); settings: Potency: AChE enzyme activity inhibition; outcome: AChE enzyme activity inhibition
In short: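 First, recombinant human AChE (50 mU/mL as dispensed) received test compound or DMSO. Second, plates stood 30 min at room temperature. Third, DTNB and acetylthiocholine were added, followed by 10 min at room temperature and colorimetric detection.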

[9] = target: Acetylcholinesterase (Homo sapiens) (UniProt P22303); test: Acetylcholinesterase (AChE) small molecule antagonists: fluorescence cell-based qHTS assay (AID 1347398; calls by dose curve; note: nearly all actives have a fitted effect of over 50% in size); settings: Potency: AChE activity; outcome: AChE activity
In short: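 Homogeneous quantitative HTS format. SH-SY5Y cells seeded at 2,000 per well settle overnight at 37 C. Compound pretreatment runs 30 min (37 C, 5% CO2); substrate/probe mix then reacts 40 min at RT before reading 490/520 nm.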

[10] = target: Cytochrome P450 2D6 (Homo sapiens) (UniProt P10635); test: Cytochrome P450 Family 2 Subfamily D Member 6 (CYP2D6) small molecule antagonists: luciferase reporter qHTS assay (AID 1671196); note: nearly all actives have a fitted effect of over 50% in size; note: potency is the fitted concentration of half-maximal effect
In short: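 Room-temperature luminescent CYP2D6 activity assay: compound preincubated 10 min with enzyme–substrate mix, NADPH-initiated reaction 1 h, detection reagent 20 min before reading.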

[11] = target: Cytochrome P450 2C19 (Homo sapiens) (UniProt P33261); test: Cytochrome P450 Family 2 Subfamily C Member 19 (CYP2C19) small molecule antagonists: luciferase reporter qHTS assay (AID 1671197); note: nearly all actives have a fitted effect of over 65% in size; note: potency is the fitted concentration of half-maximal effect
In short: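 P450-Glo CYP2C19 system: enzyme-substrate mix with compound 10 min at room temperature, then NADPH regeneration solution, 1 h at 37C. Proluciferin-to-luciferin conversion detected by luminescence after 20 min with detection reagent; ketoconazole as positive control.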

[12] = target: Cytochrome P450 2C9 (Homo sapiens) (UniProt P11712); test: Cytochrome P450 Family 2 Subfamily C Member 9 (CYP2C9) small molecule antagonists: luciferase reporter qHTS assay (AID 1671198); note: nearly all actives have a fitted effect of over 50% in size; note: potency is the fitted concentration of half-maximal effect
In short: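 Enzyme-substrate mix preincubated with compound 10 min at room temperature; reaction started with NADPH regeneration solution, 1 h 37C. Luminescent luciferin product read after 20 min detection reagent.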

[13] = target: Cytochrome P450 1A2 (Homo sapiens) (UniProt P05177); test: Cytochrome P450 Family 1 Subfamily A Member 2 (CYP1A2) small molecule antagonists: luciferase reporter qHTS assay (AID 1671199); note: nearly all actives have a fitted effect of over 50% in size; note: potency is the fitted concentration of half-maximal effect
In short: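 Room-temperature CYP1A2 reaction with proluciferin substrate: compounds added from DMSO, 10 min preincubation, NADPH regeneration for 1 h. Luciferin detection reagent then added; luminescence recorded as RLU.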

[14] = target: Acetylcholinesterase (Homo sapiens) (UniProt P22303); test: Acetylcholinesterase (AChE) small molecule antagonists: enzyme-based qHTS assay with human liver microsomes (AID 1347399; calls by dose curve; note: nearly all actives have a fitted effect of over 60% in size); settings: Potency: qHTS inhibition; outcome: qHTS inhibition
In short: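 Recombinant human AChE (50 mU/mL in the enzyme mix) and human liver microsomes (0.25 mg/mL final) were preincubated with compound and NADPH (0.25 mg/mL final) for 30 min at 37 C. Acetylthiocholine/DTNB was then added; thiocholine was read colorimetrically after 10 min at room temperature.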

[15] = target: Cytochrome P450 3A4 (Homo sapiens) (UniProt P08684); test: Cytochrome P450 Family 3 Subfamily A Member 4 (CYP3A4) small molecule antagonists: luciferase reporter qHTS assay (AID 1671201); note: nearly all actives have a fitted effect of over 50% in size; note: potency is the fitted concentration of half-maximal effect
In short: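 CYP3A4 activity was followed with a P450-Glo proluciferin substrate. Test compounds in DMSO were preincubated 10 min; NADPH regeneration then ran 1 h, and light output was read 20 min after detection reagent.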

[16] = target: Voltage-gated inwardly rectifying potassium channel KCNH2 (Homo sapiens) (UniProt Q12809); test: Human Ether-a-go-go-Related Gene (hERG) channel small molecule antagonists: fluorescence cell-based qHTS assay (AID 1671200)
In short: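 In this thallium-flux screen, overnight-cultured U2OS cells bearing the channel are dye-loaded in darkness for an hour, rested 10 min at room temperature, and then monitored kinetically at 480/540 nm for two minutes post-stimulus.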

Sequence of Nuclear receptor subfamily 1 group I member 2 (Homo sapiens) (O75469 whole entry, looked up): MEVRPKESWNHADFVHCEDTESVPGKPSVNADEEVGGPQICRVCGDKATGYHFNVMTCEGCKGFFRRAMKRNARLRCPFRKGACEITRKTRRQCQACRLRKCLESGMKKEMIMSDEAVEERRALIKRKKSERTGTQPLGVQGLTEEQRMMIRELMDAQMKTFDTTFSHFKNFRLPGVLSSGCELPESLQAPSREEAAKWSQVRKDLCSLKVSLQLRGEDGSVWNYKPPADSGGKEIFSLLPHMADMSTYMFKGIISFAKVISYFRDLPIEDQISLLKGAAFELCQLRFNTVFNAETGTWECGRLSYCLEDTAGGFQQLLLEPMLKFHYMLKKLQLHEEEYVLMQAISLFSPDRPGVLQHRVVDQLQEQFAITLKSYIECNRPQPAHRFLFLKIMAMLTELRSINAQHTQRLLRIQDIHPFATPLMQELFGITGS
Sequence of Voltage-gated inwardly rectifying potassium channel KCNH2 (Homo sapiens) (Q12809 whole entry, looked up): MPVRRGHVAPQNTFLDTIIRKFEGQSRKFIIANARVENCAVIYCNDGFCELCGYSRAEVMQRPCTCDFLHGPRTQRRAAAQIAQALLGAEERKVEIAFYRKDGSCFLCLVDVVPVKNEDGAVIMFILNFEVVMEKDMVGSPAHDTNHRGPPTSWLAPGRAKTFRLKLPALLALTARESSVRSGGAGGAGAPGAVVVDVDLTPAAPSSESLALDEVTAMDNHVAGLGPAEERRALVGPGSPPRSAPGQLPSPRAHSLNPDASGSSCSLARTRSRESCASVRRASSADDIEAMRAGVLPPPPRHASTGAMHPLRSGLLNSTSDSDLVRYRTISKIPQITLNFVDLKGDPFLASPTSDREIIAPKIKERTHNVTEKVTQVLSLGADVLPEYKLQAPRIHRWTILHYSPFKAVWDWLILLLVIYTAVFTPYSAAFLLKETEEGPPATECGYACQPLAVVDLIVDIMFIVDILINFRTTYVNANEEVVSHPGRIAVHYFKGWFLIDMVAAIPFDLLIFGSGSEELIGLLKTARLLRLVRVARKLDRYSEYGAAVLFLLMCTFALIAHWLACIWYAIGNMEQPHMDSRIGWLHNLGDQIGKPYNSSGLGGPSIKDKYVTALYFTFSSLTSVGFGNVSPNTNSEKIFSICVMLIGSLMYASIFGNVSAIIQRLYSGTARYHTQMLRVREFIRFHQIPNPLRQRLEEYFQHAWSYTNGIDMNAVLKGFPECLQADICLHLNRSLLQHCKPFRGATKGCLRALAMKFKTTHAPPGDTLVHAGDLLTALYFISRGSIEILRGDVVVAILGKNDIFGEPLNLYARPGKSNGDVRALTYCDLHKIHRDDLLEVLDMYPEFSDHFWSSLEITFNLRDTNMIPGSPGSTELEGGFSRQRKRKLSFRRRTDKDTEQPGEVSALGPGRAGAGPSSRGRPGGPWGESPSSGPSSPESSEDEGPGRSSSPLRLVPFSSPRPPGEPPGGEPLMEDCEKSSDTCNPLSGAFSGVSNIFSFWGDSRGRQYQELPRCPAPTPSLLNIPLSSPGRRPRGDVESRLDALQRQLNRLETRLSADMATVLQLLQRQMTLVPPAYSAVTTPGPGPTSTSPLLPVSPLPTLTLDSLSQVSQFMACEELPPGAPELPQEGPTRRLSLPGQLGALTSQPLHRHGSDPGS
Sequence of Acetylcholinesterase (Homo sapiens) (P22303 whole entry, looked up): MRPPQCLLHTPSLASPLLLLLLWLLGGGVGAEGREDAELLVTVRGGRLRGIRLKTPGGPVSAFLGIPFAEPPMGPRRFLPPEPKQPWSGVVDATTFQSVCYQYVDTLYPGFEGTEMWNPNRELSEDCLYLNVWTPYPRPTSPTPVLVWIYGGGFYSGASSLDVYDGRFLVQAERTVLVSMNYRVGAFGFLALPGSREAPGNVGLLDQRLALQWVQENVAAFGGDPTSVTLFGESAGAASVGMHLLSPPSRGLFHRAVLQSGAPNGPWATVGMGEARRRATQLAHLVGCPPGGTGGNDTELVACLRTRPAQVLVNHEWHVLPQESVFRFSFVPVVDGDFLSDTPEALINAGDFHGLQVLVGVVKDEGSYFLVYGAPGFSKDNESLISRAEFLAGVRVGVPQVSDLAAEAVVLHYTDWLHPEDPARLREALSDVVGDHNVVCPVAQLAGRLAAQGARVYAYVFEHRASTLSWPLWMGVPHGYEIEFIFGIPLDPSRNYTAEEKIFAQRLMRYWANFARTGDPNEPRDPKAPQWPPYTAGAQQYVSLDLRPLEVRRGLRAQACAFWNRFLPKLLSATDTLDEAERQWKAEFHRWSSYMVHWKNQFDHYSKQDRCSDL
Sequence of Cytochrome P450 1A2 (Homo sapiens) (P05177 whole entry, looked up): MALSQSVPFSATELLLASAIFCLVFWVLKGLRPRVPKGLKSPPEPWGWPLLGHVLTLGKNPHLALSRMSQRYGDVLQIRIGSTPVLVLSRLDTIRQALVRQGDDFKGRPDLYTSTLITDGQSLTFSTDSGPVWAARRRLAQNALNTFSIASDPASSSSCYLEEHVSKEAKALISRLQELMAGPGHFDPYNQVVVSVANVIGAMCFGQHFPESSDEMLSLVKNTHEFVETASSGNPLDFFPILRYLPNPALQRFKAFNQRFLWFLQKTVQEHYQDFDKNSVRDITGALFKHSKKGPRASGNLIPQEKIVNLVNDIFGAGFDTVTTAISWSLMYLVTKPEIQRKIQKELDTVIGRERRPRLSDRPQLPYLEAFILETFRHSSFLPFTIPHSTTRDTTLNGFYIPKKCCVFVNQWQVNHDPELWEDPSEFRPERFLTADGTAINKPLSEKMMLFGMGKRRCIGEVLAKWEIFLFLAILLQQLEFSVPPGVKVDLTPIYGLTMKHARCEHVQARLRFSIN
Sequence of Cytochrome P450 2D6 (Homo sapiens) (P10635 whole entry, looked up): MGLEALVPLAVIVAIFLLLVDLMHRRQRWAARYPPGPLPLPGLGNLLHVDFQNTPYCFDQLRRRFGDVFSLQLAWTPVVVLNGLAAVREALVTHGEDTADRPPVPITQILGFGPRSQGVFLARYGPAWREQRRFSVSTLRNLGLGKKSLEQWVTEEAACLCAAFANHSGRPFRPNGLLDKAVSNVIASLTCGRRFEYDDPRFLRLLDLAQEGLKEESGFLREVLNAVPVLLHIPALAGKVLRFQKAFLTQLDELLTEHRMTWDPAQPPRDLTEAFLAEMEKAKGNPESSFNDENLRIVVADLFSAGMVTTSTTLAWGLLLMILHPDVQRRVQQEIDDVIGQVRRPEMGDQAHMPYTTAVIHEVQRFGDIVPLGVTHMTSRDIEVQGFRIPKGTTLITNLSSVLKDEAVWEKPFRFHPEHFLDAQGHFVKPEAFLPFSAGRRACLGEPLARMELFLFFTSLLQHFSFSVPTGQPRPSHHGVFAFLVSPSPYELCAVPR
Sequence of Cytochrome P450 2C19 (Homo sapiens) (P33261 whole entry, looked up): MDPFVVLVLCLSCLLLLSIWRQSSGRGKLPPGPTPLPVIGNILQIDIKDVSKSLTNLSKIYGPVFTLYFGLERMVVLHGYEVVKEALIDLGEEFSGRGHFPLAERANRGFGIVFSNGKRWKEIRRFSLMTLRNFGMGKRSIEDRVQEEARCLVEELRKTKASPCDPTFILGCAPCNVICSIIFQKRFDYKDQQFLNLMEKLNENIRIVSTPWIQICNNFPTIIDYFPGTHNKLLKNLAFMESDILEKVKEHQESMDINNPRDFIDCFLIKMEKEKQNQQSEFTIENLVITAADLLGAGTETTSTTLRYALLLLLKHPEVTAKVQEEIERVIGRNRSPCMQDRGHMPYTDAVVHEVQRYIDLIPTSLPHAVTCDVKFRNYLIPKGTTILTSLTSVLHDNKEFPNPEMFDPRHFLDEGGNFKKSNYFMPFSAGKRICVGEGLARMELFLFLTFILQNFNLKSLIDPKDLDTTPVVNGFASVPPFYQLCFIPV
Sequence of Cytochrome P450 2C9 (Homo sapiens) (P11712 whole entry, looked up): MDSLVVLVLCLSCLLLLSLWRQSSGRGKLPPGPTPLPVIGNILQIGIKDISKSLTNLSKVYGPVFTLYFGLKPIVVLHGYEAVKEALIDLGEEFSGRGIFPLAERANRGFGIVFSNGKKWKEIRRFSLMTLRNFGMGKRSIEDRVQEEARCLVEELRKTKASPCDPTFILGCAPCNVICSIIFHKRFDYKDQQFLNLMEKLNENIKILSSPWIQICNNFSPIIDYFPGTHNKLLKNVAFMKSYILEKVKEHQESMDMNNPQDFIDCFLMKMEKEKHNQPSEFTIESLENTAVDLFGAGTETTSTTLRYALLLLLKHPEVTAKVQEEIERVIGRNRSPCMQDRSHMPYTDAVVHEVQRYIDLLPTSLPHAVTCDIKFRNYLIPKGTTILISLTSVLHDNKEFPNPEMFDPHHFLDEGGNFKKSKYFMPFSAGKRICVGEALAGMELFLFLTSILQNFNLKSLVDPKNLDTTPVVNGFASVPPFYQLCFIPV
Sequence of Cytochrome P450 3A4 (Homo sapiens) (P08684 whole entry, looked up): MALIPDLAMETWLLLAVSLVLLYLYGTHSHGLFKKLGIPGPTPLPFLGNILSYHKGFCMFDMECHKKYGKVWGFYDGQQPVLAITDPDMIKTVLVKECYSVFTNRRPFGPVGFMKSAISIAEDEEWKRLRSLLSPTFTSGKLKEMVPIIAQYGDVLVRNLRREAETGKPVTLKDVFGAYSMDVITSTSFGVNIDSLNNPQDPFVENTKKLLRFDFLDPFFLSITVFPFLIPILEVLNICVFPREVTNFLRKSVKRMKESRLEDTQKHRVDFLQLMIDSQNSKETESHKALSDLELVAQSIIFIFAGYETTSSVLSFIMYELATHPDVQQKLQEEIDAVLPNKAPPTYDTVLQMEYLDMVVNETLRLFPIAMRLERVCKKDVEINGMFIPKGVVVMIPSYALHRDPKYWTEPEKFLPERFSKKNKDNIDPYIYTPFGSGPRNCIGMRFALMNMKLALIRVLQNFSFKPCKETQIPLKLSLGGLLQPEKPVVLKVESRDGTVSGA

SMILES | Potency [1] | Potency [2] | Potency [3] | Potency [4] | Potency [5] | Potency [6] | Potency [7] | Potency [8] | Potency [9] | Potency [10] | Potency [11] | Potency [12] | Potency [13] | Potency [14] | Potency [15] | Potency [16]
SCc1ccccc1 | inactive | inactive | inactive | inactive | inactive | inactive | inactive | inactive | inactive | inactive | 7.31 µM (active) | 36.6 µM (active) | 32.6 µM (active) | – | – | –
COc1cc(CC#N)cc(OC)c1OC | inactive | inactive | inactive | inactive | inactive | inactive | inactive | inactive | inactive | – | inactive | inactive | 24.5 µM (active) | inactive | inactive | –
Nc1ccc2c(c1)Cc1ccccc1-2 | inactive | inactive | inactive | inactive | inactive | 27.1 µM (active) | inactive | inactive | inactive | 62.9 µM (active) | 8.88 µM (active) | 15.8 µM (active) | 1.25 µM (active) | inactive | 14.1 µM (active) | inactive
O=C(O)c1cc(I)cc(I)c1I | inactive | inactive | inactive | inactive | inactive | inactive | inactive | inactive | inactive | – | – | 13.6 µM (active) | – | inactive | inactive | inactive
CCC1(C2=NCCN2)Cc2ccccc2O1 (stereo not given) | inactive | inactive | inactive | inactive | inactive | inactive | inactive | inactive | inactive | 15.5 µM (active) | inactive | inactive | inactive | inactive | inactive | –
C[N+](C)(C)CC1CO1 (stereo not given) | inactive | inactive | inactive | inactive | inactive | inactive | inactive | inactive | inactive | inactive | inactive | inactive | – | inactive | – | inactive
COCc1cnc(C2=NC(C)(C(C)C)C(=O)N2)c(C(=O)O)c1 (stereo not given) | inactive | inactive | inactive | inactive | inactive | inactive | inactive | inactive | inactive | inactive | – | 35.6 µM (active) | – | inactive | inactive | –
C[C@H]1O[C@H](OC2[C@@H](O)[C@@H](O)C(O)[C@H](O)[C@H]2O)[C@@H](N)C[C@@H]1N=C(N)C(=O)O (stereo not given in full) | inactive | inactive | inactive | inactive | inactive | inactive | inactive | inactive | inactive | inactive | inactive | inactive | – | inactive | inactive | –
CCOC(=O)C1OC1(C)c1ccccc1 (stereo not given) | inactive | inactive | inactive | inactive | inactive | inactive | inactive | inactive | inactive | 71.6 µM (active) and inactive | 35.9 µM (active) and 71 µM (active) | – | – | inactive | inactive | inactive
Clc1ccc2ccccc2c1 | inactive | inactive | inactive | inactive | inactive | inactive | inactive | inactive | inactive | – | inactive | inactive | – | inactive | inactive | inactive
O=C(NC(=O)c1cc(F)c(F)cc1Cl)Nc1cc(F)ccc1N1CCC(C(=O)O)CC1 | inactive | inactive | inactive | inactive | inactive | inactive | inactive | inactive | inactive | inactive | inactive | – | inactive | – | inactive | inactive
Clc1ccccc1 | 26.9 µM (active) | inactive | 9.55 µM (active) | inactive | 26.9 µM (active) | 24 µM (active) | inactive | inactive | inactive | inactive | inactive | inactive | inactive | – | inactive | inactive
CC(C)C1(C)N=C(c2ncccc2C(=O)O)NC1=O (stereo not given) | inactive | inactive | inactive | inactive | inactive | inactive | inactive | inactive | inactive | inactive | inactive | inactive | inactive | inactive | inactive | inactive
CCC1CCC(=O)O1 (stereo not given) | inactive | inactive | inactive | inactive | inactive | inactive | inactive | inactive | inactive | inactive | 45.2 µM (active) | inactive | – | inactive | inactive | inactive
